# Source: PubChem BioAssay AID1825 (The Scripps Research Institute Molecular Screening Center, 2009)
# Hit rate of the full screen: of about 290,000 compounds, about 2,300 (0.79%) were called active. The sample holds actives, similar compounds and a random draw of the others, so the mix is not that of the screen. No stated cut-off is given here; in the data, active means inhibition above about 22%; inactive means the rest.
# Experiment: cytotoxicity in IEC-6 intestinal epithelial cells, primary screen, cytotoxicity control for KLF5 inhibitor project, cell-based, luminescence (AID 1825);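 further: 0% = plate median of test compound wells and 100% = cytotoxic reference compound wells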
# Conditions: IEC-6 cytotoxicity, luminescence viability; at 5 µM; hits give high values
row,Compound,inhibition
1,O=C(NCCCn1ccnc1)c1cc(Br)c(Br)s1,-4.3% (inactive)
2,COc1ccccc1N(CC(=O)N/N=C(\C)c1ccccc1O)S(=O)(=O)c1ccc(C)cc1,33.8% (active)
3,CCC1=Nc2cc(C(=O)NCCN3CCCC3)ccc2Sc2ccc(C)cc21,2.7% (inactive)
4,CC(C)c1cc(C(=O)O)n[nH]1,1.7% (inactive)
5,COc1ccc(-c2nc3n(c(=O)c2C#N)CCS3)c(OC)c1,1.6% (inactive)
6,COc1ccc(S(=O)(=O)N(CC(=O)N/N=C/c2ccccc2C(=O)O)c2ccccc2OC)cc1,2.9% (inactive)
7,COc1ccc(CCNS(=O)(=O)c2cn(C)nc2C)cc1,3% (inactive)
8,O=C(CN1C(=O)C2C3C=CC(C3)C2C1=O)Nc1nc(-c2ccccn2)cs1 (centres undefined),32.2% (active)
9,CN(C)CCCNC(=O)c1cc(C(=O)Cc2ccc(Cl)cc2)c[nH]1,2.2% (inactive)
10,NC(=O)CSc1nnc(NC(=O)c2ccc(Br)o2)s1,-5.8% (inactive)
11,CC(C)(C)Nc1nc(-c2ccccn2)nc2ccccc12,91.3% (active)
12,CC(C)(C)c1cc[n+](-c2[nH]c(=O)sc2/C=N/N=C(\[O-])c2ccccc2)cc1,4.2% (inactive)
13,O=C(CCN1C(=O)C2C3C=CC(C3)C2C1=O)Nc1ccccc1F (centres undefined),-2.4% (inactive)
14,CCOc1ccccc1NC(=O)Cc1cccs1,-0.9% (inactive)
15,Cc1nc2ccccc2c(=O)n1Cc1ccc([N+](=O)[O-])cc1,-1.7% (inactive)
16,O=C(Nc1nnc(C2CC2)s1)c1ccccn1,27.4% (active)
17,O=C(c1cc(COc2ccc(F)c(F)c2)on1)N1CCOCC1,0.8% (inactive)
18,CN1C2CCC1CC(NC(=O)c1ccc([N+](=O)[O-])cc1)C2 (centres undefined),5% (inactive)
19,COc1ccc(Oc2cn[nH]c2-c2ccc(OC)cc2O)cc1,0% (inactive)
20,COc1ccc(C(=O)c2c(C)c(CCC#N)n3ccccc23)c(OC)c1,-1.3% (inactive)
21,COc1ccc(N2CCN(C(=O)[C@@H](NC(=O)c3cc(OC)cc(OC)c3)C(C)C)CC2)cc1,-4.9% (inactive)
22,Cc1ccc(-c2csc(NC3OC(=O)c4ccccc43)n2)cc1 (centres undefined),34.7% (active)
23,COc1ccccc1NC(=O)c1ccc(C)s1,34.8% (active)
24,COc1cc(C(=O)OC2CCOC2=O)c([N+](=O)[O-])cc1OC (centres undefined),-4% (inactive)
25,CC(C)=CCN1CCN(Cc2cc3ccccc3[nH]2)CC1CCO (centres undefined),1.5% (inactive)
26,CC(C)OCCCNc1ncnc2c1[nH]c1ccc(F)cc12,31.5% (active)
27,CCCOc1ccccc1C1CC(=O)Nc2cc3c(cc21)OCO3 (centres undefined),77.5% (active)

row,Compound,inhibition
1,COc1ccc(NC(=O)/C(Cl)=C(/Cl)S(=O)Cc2ccc(C)cc2)cn1 (centres undefined),99.6% (active)
2,Cn1cc(CNC(=O)c2ccc(OC3CCN(Cc4ccccn4)CC3)cc2)cn1,5.4% (inactive)
3,COc1ccccc1CCNS(=O)(=O)c1cn(C)nc1C,-1.7% (inactive)
4,Cc1nc(Nc2ccccc2F)c2nnn(Cc3ccccc3Cl)c2n1,-5.6% (inactive)
5,O=C(Nc1cccc(NC(=O)c2ccccc2[N+](=O)[O-])c1)c1ccccc1Cl,8% (inactive)
6,Cc1cccc(N(C(=O)Cn2nnc(-c3ccc(C)o3)n2)C(C(=O)NC2CCCC2)c2ccncc2)c1 (centres undefined),-3.9% (inactive)
7,COc1cccc(NC(=O)CN(C)C(=O)c2ccccc2CCc2ccccc2)c1,-3.1% (inactive)
8,Cc1ccc(C(=O)CCC(=O)N(C)CC(=O)Nc2c(Cl)cccc2Cl)cc1,1.7% (inactive)
9,O=S(=O)(NC1CCCC1)c1ccc(-n2cnnn2)cc1,-0.4% (inactive)
10,COc1ccc(C)cc1Nc1nc(C)nc2c1oc1ccccc12,34.1% (active)
11,COc1cc(N=Cc2c(O)c3ccccc3oc2=O)c(OC)cc1Cl,2.7% (inactive)
12,Cc1ccc(C2CC(=O)NC(SCC(=O)OCc3ccccc3)=C2C#N)o1 (centres undefined),-14.2% (inactive)
13,Cn1cccc1/C=N/NC(=O)CNc1cccc2ccccc12,47.6% (active)
14,CCn1ccnc1CN(C)C(=O)c1cc(COc2ccc(Cl)cc2OC)on1,1.4% (inactive)
15,O=C(O)CN1CCN(C(c2ccccc2)c2ccccc2)CC1,-7.1% (inactive)
16,O=C(c1cc2ccccc2s1)N1CCN(c2ccccn2)CC1,3.8% (inactive)
17,CC(=O)Nc1c2c(nn1-c1ccc(C)cc1C)CS(=O)C2 (centres undefined),-0.7% (inactive)
18,CC(C)OC(=O)CN1C(=O)c2ccccc2C1=O,1.2% (inactive)
19,COc1ccccc1NC(=O)CN(c1ccccc1OC)S(=O)(=O)c1ccccc1,-4.1% (inactive)
20,COc1cccc(C(=O)Nc2ccc(N3CCCC3)cc2)c1,24.2% (active)
21,CCCCN(CCCC)CCCNC(=O)CN1C(=O)COc2ccc(S(=O)(=O)N3CCC(C)CC3)cc21,7.2% (inactive)
22,CCN1/C(=C/c2ccc3ccc(C)cc3[n+]2CC)Sc2ccccc21,33.6% (active)
23,O=C(N/N=C\c1cc2c(cc1Cl)OCO2)c1ccc(Br)s1,0.3% (inactive)
24,O=C(Nc1nc2ccc([N+](=O)[O-])cc2s1)c1ccc(S(=O)(=O)N2CCCc3ccccc32)cc1,2.9% (inactive)
25,CCOc1cc(/C=C/c2nc3ccccc3c(=O)[nH]2)cc(Br)c1OC,48.7% (active)
26,COc1cccc(C(=O)Nc2ccc(N3CCN(C(=O)c4ccco4)CC3)cc2)c1,45% (active)
27,COc1ccc(NC(=O)c2cccc(Cl)c2)c[n+]1[O-],2.7% (inactive)

row,Compound,inhibition
1,COc1ccc(CCNC(=O)c2ccccc2OCc2ccccc2)cc1,-0.9% (inactive)
2,Cc1cc(C)n(-c2nc(C(F)(F)F)nc3ccccc23)n1,5.6% (inactive)
3,COC(=O)c1c(NC(C)=O)sc(C(=O)Nc2ccccc2OC)c1C,-1.2% (inactive)
4,CCOc1ccc(NC(=O)CCC(=O)NNC(=O)NC2CCCCC2)cc1,-7.2% (inactive)
5,Cc1ccc(C(=O)/C=C/c2c(C)nn(-c3ccccc3)c2Cl)cc1,7.3% (inactive)
6,COc1ccc(/C=N/Nc2nc3ccccc3c(=O)[nH]2)cc1,1.1% (inactive)
7,Cc1cc(Cl)ccc1C(=O)C1CCCN(C(=O)c2nonc2C)C1 (centres undefined),-1.1% (inactive)
8,CC1CC(C)CN(C(=O)CCNC(=O)Cn2cnc3ccccc3c2=O)C1 (centres undefined),0.9% (inactive)
9,O=C1c2ccccc2C(=O)N1c1cccc2ccccc12,-0.4% (inactive)
10,COC(=O)c1sccc1NS(=O)(=O)c1ccc(F)cc1F,1% (inactive)
11,O=C(c1ccccc1F)N(Cc1ccccc1)Cc1ccccc1,-1.4% (inactive)
12,COC(=O)CNC(=O)c1ccccc1F,-2.1% (inactive)
13,Cc1ccc(N/C=C/C(=O)c2ccccc2)cc1C,0.5% (inactive)
14,COc1ccccc1-c1nnc(NC(=O)c2cccc(N3C(=O)CCC3=O)c2)o1,-5.8% (inactive)
15,COCCN1C(=O)N(c2ccc(Cl)cc2)C(=O)C1CC(=O)Nc1cc(OC)cc(OC)c1 (centres undefined),-2.6% (inactive)
16,COc1cc(OC)c(OC)cc1/C=N/Nc1ncnc2c1[nH]c1ccc(C)cc12,-4.4% (inactive)
17,Cc1cccc(NC(=O)C(C)SCc2ccccc2)c1 (centres undefined),0.6% (inactive)
18,CCCCNc1nc2c(c(=O)n(C)c(=O)n2C)n1Cc1cccc(OC)c1,25.1% (active)
19,S=c1[nH]c(-c2cccs2)cn1-c1ccccc1,-0.4% (inactive)
20,COc1ccccc1CNC(=O)C1CCN(S(=O)(=O)c2ccc3c(c2)CC(C)N3C(=O)C2CC2)CC1 (centres undefined),3.9% (inactive)
21,CCOC(=O)c1csc(CCNC(=O)c2oc3c(Cl)cc(C)cc3c2C)n1,-2.4% (inactive)
22,COc1ccc(/C=N/N(C)C2=NS(=O)(=O)c3ccccc32)cc1OC,-2.2% (inactive)
23,Cc1ccc(NC(=O)CN(C)C(=O)c2ccc(Br)o2)cc1,-4.8% (inactive)
24,Cc1cccc2sc(N(CCCN(C)C)C(=O)CCS(=O)(=O)c3ccccc3)nc12,11.3% (inactive)
25,Cc1ccc(S(=O)(=O)N2CCN(C)CC2)cc1,-1.1% (inactive)
